Screening results (PubChem)
Rows were chosen to be rich in hits. Some 3.1% of all compounds tested hit in one or more screens of this group.
HIF-2a block: HIF-2a reporter inhibitors, primary screen, luminescence, 786-0 RCC cells. 786-0 RCC cells HIF-2a reporter, luciferase luminescence, overnight. inhibition, % at 18.8 µM. 0.72% of 360,000 active. AID 624352, 2012;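 active = inhibition of the luminescence signal of 40% or more relative to plate controls, in a single-dose primary screen at 18.75 µM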
KKLEB cytotox: cytotoxicity in KKLEB CF airway cells, primary screen, cytotoxicity control for CF NF-kB inhibitor project, cell-based, uHTS, fluorescence assay plates. KKLEB CF airway cells viability, ATPlite luminescence, overnight; stronger effect = lower value; cells stimulated with P. aeruginosa culture filtrate. activity change (cytotoxicity), % at 5 µM. 0.36% of 360,000 active;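 active = corrected activity change at or below -50% at 5 µM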
TRAIL sens C8: viability loss with TRAIL in NB7+C8 cells, primary screen, TRAIL sensitizer project, cell-based, ATPlite luminescence; AID 624354, 2012; 1% of 360,000 active; inhibition (viability loss, TRAIL sensitization), % at 10 µM;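 active = compounds causing at least 50% loss of cell viability in the single-dose screen, relative to plate controls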
Peg3 prom inh: Peg3 promoter-driven luciferase inhibitors, primary screen, cell-based, HeLa, luciferase luminescence; HeLa PEG-Prom luciferase reporter, overnight; inhibition, % at 20 µM; 1.7% of 360,000 active; AID 588405, 2011;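 active = inhibition of at least 50% at 20 µM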
CF NFkB inh: inhibitors of PAF-induced NF-kB signaling, primary screen, cell-based, GFP fluorescence, uHTS. KKLEB NF-kB-GFP reporter, GFP fluorescence overnight. inhibition, % at 5 µM. 0.86% of 360,000 active. AID 588850, 2011;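 active = at least 50% inhibition at 5 µM, scaled per plate between neutral and stimulator controls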;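 also: PAF is a Pseudomonas aeruginosa culture filtrate used as stimulus; plate controls were PAF-stimulated DMSO wells for no effect and unstimulated DMSO wells for full effect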
PPC-1+TRAIL kill: compounds killing PPC-1 cancer cells with TRAIL present, primary screen, TRAIL potentiator project, ATPLite luminescence, uHTS. 0.41% of 220,000 active. PPC-1 cells + TRAIL, ATPLite viability luminescence. cell killing (% activity), % at 4 µM or 5 µM;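 active = cell killing above 50% in the first pass at 4 µM, then a duplicate retest at 5 µM averaging 50% or more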;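 also: plate controls were cells with TRAIL plus DMSO for no effect and medium-only wells lacking cells for full effect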
Starred values were filed as active, the others as inactive; / = no result given.

SMILES	HIF-2a block	KKLEB cytotox	TRAIL sens C8	Peg3 prom inh	CF NFkB inh	PPC-1+TRAIL kill
COc1ccc(N2CCN(C(=O)COC(=O)c3cccc(S(=O)(=O)Nc4cccc(C)c4)c3)CC2)cc1	20.7	8.8	5.5	1.5	-12.5	/
C=CCOc1ccc(C(=O)O)cc1Cl	5.4	2.1	-4.4	8.8	-8.1	/
C[C@@H]1CN([C@@H](C)CO)C(=O)CCCn2nncc2CO[C@@H]1CN(C)C(=O)c1ccncc1	8.5	-16.1	8.2	-8.5	8.5	/
CC[n+]1c(/C=C/N(C)c2ccccc2)n(-c2ccccc2)c2ccc(-c3nc4ccccc4s3)cc21	91.3*	-94.6*	91.1*	112.2*	92.1*	/
CNc1nc(NCCOc2ccccc2Cl)c2sccc2n1	-46.2	-4.7	13.1	-21.1	-3.2	/
COc1cccc(/C=C2\SC(=S)N(CCCC(=O)Nc3cc(C)on3)C2=O)c1	33.7	-3.1	-7.4	26.8	7.2	/
O=C1C=CC(=O)N1Cc1ccccc1	1.4	-20.8	0.2	103.9*	76.5*	/
O=C(COC(=O)c1ccc(Cl)nc1)NCCc1ccc(F)cc1	-5.6	-9.0	-5.3	3.5	4.0	/
O=C(CSC(=S)N1CCCCC1)c1ccccc1	-42.5	-6.1	54.0*	-34.1	-36.3	34.3
CCCn1nc(C(=O)Nc2cccc(S(=O)(=O)N(C)c3ccccc3)c2)c2ccccc2c1=O	13.3	-6.8	24.4	34.1	-15.5	/
CCCn1c(SCC(=O)N2CC(=O)Nc3ccccc32)n[nH]c1=O	16.8	8.7	1.0	0.2	-7.2	/
C=CCn1c(SCC(=O)N2CCN(c3ccccc3)CC2)nc2c([nH]c3ccccc32)c1=O	8.3	-24.2	9.8	31.1	-4.8	/
NC(=O)C(C1=CCCCC1)c1ccccc1 (stereo not drawn)	3.4	10.0	-16.8	2.9	-1.6	/
Cc1ccn(-c2ccc(NC(=O)c3cccs3)cc2)n1	-193.3	-10.6	54.8*	-262.7	-29.4	/
CC(N)C(=O)NC(C(=O)N1CCCC1C(=O)NC(c1ccccc1)c1ccccc1)C(C)C (stereo not drawn)	9.2	-1.9	-5.2	-17.1	-58.2	/
CC(C)c1ccc(CNc2nc(NCC3CC3)nc3ccsc23)cc1	12.3	-33.5	21.4	53.9*	30.9	/
O=C(N/N=C/c1ccccc1F)c1cc2c(ccc3ccccc32)o1	-24.8	-9.3	2.8	5.9	0.1	/
CCCCCc1cc(=O)oc2c(C(CCN3CCCCC3)c3cc(OC)c(OC)c(OC)c3)c(OC)cc(OC)c12 (stereo not drawn)	10.2	-8.8	66.5*	90.5*	2.7	21.2
NS(=O)(=O)c1ccc(N/N=C/c2cn(-c3ccccc3)nc2-c2cccs2)cc1	-215.9	6.6	36.3	-102.3	-15.0	23.1
CC(C)CCC(O)(c1ccccc1)C(CN1CCOCC1)c1ccccc1 (stereo not drawn)	14.7	-4.7	10.1	22.5	1.6	/
CCCCCCCCNS(=O)(=O)CCNCc1ccc(OC)cc1	13.0	-18.6	12.9	61.1*	11.0	/
Cn1c(-c2ccc(Br)o2)nc2ccccc21	-212.8	-4.1	52.0*	-248.2	-3.7	10.2
COc1ccc(Cl)cc1NC(=O)CN(C)C(=O)/C=C/c1ccco1	0.0	13.5	-0.5	5.4	-9.8	/
CCCCCc1cc(=O)oc2c(C(CCN3CCCC(C)C3)c3cc(OC)c(OC)c(OC)c3)c(OC)cc(OC)c12 (stereo not drawn)	11.4	-10.3	45.6	101.3*	16.8	12.0
CCc1ccc(OCC(O)CN2CCC(CN3C(=O)c4cccc5cccc(c45)C3=O)CC2)cc1 (stereo not drawn)	27.1	-28.5	30.6	108.6*	22.7	34.2
COc1cc2c(cc1OC)-c1nnc(C)n1C(C)(C)C2	16.6	-7.8	-10.8	-0.4	-0.3	66.2*
COc1cc(OC)cc(-c2noc(-c3csc([C@H]4C[C@H](O)[C@@H](CO)O4)n3)n2)c1	-305.2	-13.9	22.2	-375.2	-13.1	/
CCn1c(CNC(=O)c2cccnc2)cc2ccccc21	17.9	5.2	-6.3	74.1*	-0.8	/
Cc1ccc(NC(=S)N/N=C/c2c(Cl)cccc2Cl)c(C)c1	-145.0	-8.0	-11.7	-102.5	50.2*	23.7
